Structures can show the parent of a compound that is named as a salt.
System: Danio rerio larvae (5 dpf)
Assay: activity during period 15 (no stimuli), difference vs DMSO (percentage points (treated minus DMSO)); higher = more of the behaviour than the DMSO vehicle control
Settings: 10 µM; exposure time: 3 h pre-incubation + 3 h imaging
Description: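 5-dpf wild-type zebrafish larvae were imaged in 96-well plates. They were treated with 190 Tocris FDA-approved drugs at 10 µM (1 µl/ml DMSO) for 3 h before and 3 h during imaging at 28.5 °C, 48 larvae per drug. Automated image analysis gave % time moving and optomotor responses. Values are drug group mean minus DMSO vehicle mean (n=844), in percentage points, for 10 behaviours.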

Structure (SMILES) | activity during period 15
C[C@H](Cc1cc2c(c(C(N)=O)c1)N(CCCO)CC2)NCCOc1ccccc1OCC(F)(F)F [Silodosin] | -7.59
Cn1nnc2c(C(N)=O)ncn2c1=O [Temozolomide] | 2.03
CN(CCOc1ccc(CC2SC(=O)NC2=O)cc1)c1ccccn1 (stereo not given) [Rosiglitazone] | 7.42
Cc1cccc(C)c1OCC(C)N (stereo not given) [Mexiletine hydrochloride] | 6.49
CC(C)(C)NC(=O)[C@@H]1C[C@@H]2CCCC[C@@H]2CN1C[C@@H](O)[C@H](Cc1ccccc1)NC(=O)[C@H](CC(N)=O)NC(=O)c1ccc2ccccc2n1 [Saquinavir mesylate] | -12.8
CN(C)CCC[C@@]1(c2ccc(F)cc2)OCc2cc(C#N)ccc21 [Escitalopram oxalate] | -18.3
CC(CCc1ccc(O)cc1)NCCc1ccc(O)c(O)c1 (stereo not given) [Dobutamine hydrochloride] | -8.99
Nc1ccn([C@@H]2O[C@H](CO)[C@@H](O)C2(F)F)c(=O)n1 [Gemcitabine hydrochloride] | -1.53
CN(C)C(=N)NC(=N)N [Metformin hydrochloride] | -4.35
CCc1nc(N)nc(N)c1-c1ccc(Cl)cc1 [Pyrimethamine] | -4.35
NC(=O)OCC(COC(N)=O)c1ccccc1 [Felbamate] | 0.376
N#Cc1ccc2[nH]cc(CCCCN3CCN(c4ccc5oc(C(N)=O)cc5c4)CC3)c2c1 [Vilazodone hydrochloride] | -28.4
CCOc1cc(CC(=O)N[C@@H](CC(C)C)c2ccccc2N2CCCCC2)ccc1C(=O)O [Repaglinide] | -1.47
CCCCNc1cc(C(=O)O)cc(S(N)(=O)=O)c1Oc1ccccc1 [Bumetanide] | -2.8
Cc1ccc(O)c([C@H](CCN(C(C)C)C(C)C)c2ccccc2)c1 [Tolterodine L-tartrate] | 13.9
O=C1CCc2cc(OCCCCc3nnnn3C3CCCCC3)ccc2N1 [Cilostazol] | 3.03
Cc1cc2c(s1)Nc1ccccc1N=C2N1CCN(C)CC1 [Olanzapine] | 5.7
CCOC(=O)[C@H](CCc1ccccc1)N[C@@H](C)C(=O)N1[C@H](C(=O)O)C[C@@H]2CCC[C@@H]21 [Ramipril] | -2.34
Cn1cnc([N+](=O)[O-])c1Sc1ncnc2[nH]cnc12 [Azathioprine] | 8.85
O=C(NCC1CCCCN1)c1cc(OCC(F)(F)F)ccc1OCC(F)(F)F (stereo not given) [Flecainide acetate] | -6.75

Structure (SMILES) | activity during period 15
O=C(Nc1c(Cl)cncc1Cl)c1ccc(OC(F)F)c(OCC2CC2)c1 [Roflumilast] | -9.33
COc1cc2ncnc(Nc3ccc(F)c(Cl)c3)c2cc1OCCCN1CCOCC1 [Iressa] | -0.986
Cc1nc(Nc2ncc(C(=O)Nc3c(C)cccc3Cl)s2)cc(N2CCN(CCO)CC2)n1 [Dasatinib] | -15.1
COc1ccccc1OCC(O)CN1CCN(CC(=O)Nc2c(C)cccc2C)CC1 (stereo not given) [Ranolazine dihydrochloride] | 3.22
COc1cc([C@@H]2c3cc4c(cc3[C@@H](O[C@@H]3O[C@@H]5CO[C@@H](C)O[C@H]5[C@H](O)[C@H]3O)[C@H]3COC(=O)[C@H]23)OCO4)cc(OC)c1O [Etoposide] | -4.13
CC1=Nc2ccc(Cl)cc2S(=O)(=O)N1 [Diazoxide] | 2.35
Clc1ccc2nsnc2c1NC1=NCCN1 [Tizanidine hydrochloride] | -20.8
CC(C)(C(=O)c1cccnc1)c1cccnc1 [Metyrapone] | -7.26
CC(C)COCC(CN(Cc1ccccc1)c1ccccc1)N1CCCC1 (stereo not given) [Bepridil hydrochloride] | 13.7
CC[C@H](C)C(=O)O[C@H]1C[C@@H](C)C=C2C=C[C@H](C)[C@H](CC[C@@H]3C[C@@H](O)CC(=O)O3)[C@H]21 [Lovastatin] | -4.33
CC#C[C@]1(O)CC[C@H]2[C@@H]3CCC4=CC(=O)CCC4=C3[C@@H](c3ccc(N(C)C)cc3)C[C@@]21C [Mifepristone] | -2.26
NS(=O)(=O)c1cc2c(cc1Cl)NC(C1CC3C=CC1C3)NS2(=O)=O (stereo not given) [Cyclothiazide] | 3.93
COc1c(C)c2c(c(O)c1C/C=C(\C)CCC(=O)O)C(=O)OC2 [Mycophenolic acid] | 9.46
CC1CNc2c(cccc2S(=O)(=O)N[C@@H](CCCNC(=N)N)C(=O)N2CC[C@@H](C)C[C@@H]2C(=O)O)C1 (stereo not given in full) [Argatroban] | -2.33
CN1CC[C@@H](NC(=O)Nc2ccc(C#N)cc2)C[C@@H]1c1nc2ccccc2[nH]1 | -0.815
COCCCOc1cc(C[C@@H](C[C@H](N)[C@@H](O)C[C@H](C(=O)NCC(C)(C)C(N)=O)C(C)C)C(C)C)ccc1OC [Aliskiren hemifumarate] | -3.61
CC/C(=C(\c1ccccc1)c1ccc(OCCN(C)C)cc1)c1ccccc1 [Tamoxifen citrate] | 20.1
Cc1nc(-c2ccc(OCC(C)C)c(C#N)c2)sc1C(=O)O [Febuxostat] | 10
N[C@@H]1[C@H]2CN(c3nc4c(cc3F)c(=O)c(C(=O)O)cn4-c3ccc(F)cc3F)C[C@@H]12 [Trovafloxacin mesylate] | 2.91
CNS(=O)(=O)Cc1ccc2[nH]cc(CCN(C)C)c2c1 [Sumatriptan succinate] | 3.89
